Source: the supplement of paper PMC11732987, “Enantioselective OTUD7B fragment discovery through chemoproteomics screening and high-throughput optimisation” (Communications Chemistry, 2025)

Key:
Assay in all cases: log2 ratio of Biotin-Ahx-Ub-VS probe labelling (fragment/DMSO); higher = less target engagement (more negative = stronger competition), active = hit call of the paper (q ≤ 0.05, log2 ratio ≤ -1)
Settings in all cases: compound concentration: 200 uM; treatment time: 3 h
OTUD6B = target: T1, OTUD6B (UniProt Q8N6M0)
T1 sequence (whole entry): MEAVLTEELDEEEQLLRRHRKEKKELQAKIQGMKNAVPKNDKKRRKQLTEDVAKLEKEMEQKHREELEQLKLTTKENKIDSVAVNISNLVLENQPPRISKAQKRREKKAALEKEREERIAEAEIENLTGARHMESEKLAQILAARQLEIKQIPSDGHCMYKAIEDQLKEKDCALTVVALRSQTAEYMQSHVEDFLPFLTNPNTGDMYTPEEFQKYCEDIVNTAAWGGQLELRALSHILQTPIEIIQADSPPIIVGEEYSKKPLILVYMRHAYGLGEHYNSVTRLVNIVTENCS
Summary of the method: (§1)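 Labelled DUBs were enriched with NeutrAvidin, digested with LysC and trypsin, and run by diaPASEF LC-MS/MS. The labelling used Biotin-Ahx-Ub-VS at 0.5 µM final for 1 h on HEK293T lysate (495 µg per sample) previously treated in triplicate with fragment at 200 µM or vehicle for 3 h. Values are average log2 fragment/vehicle ratios by unpaired t-test on global-median-normalised Spectronaut quantities of proteins with ≥2 unique peptides.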

OTUD7B = target: T2, OTUD7B (UniProt Q6GQQ9)
T2 sequence (whole entry): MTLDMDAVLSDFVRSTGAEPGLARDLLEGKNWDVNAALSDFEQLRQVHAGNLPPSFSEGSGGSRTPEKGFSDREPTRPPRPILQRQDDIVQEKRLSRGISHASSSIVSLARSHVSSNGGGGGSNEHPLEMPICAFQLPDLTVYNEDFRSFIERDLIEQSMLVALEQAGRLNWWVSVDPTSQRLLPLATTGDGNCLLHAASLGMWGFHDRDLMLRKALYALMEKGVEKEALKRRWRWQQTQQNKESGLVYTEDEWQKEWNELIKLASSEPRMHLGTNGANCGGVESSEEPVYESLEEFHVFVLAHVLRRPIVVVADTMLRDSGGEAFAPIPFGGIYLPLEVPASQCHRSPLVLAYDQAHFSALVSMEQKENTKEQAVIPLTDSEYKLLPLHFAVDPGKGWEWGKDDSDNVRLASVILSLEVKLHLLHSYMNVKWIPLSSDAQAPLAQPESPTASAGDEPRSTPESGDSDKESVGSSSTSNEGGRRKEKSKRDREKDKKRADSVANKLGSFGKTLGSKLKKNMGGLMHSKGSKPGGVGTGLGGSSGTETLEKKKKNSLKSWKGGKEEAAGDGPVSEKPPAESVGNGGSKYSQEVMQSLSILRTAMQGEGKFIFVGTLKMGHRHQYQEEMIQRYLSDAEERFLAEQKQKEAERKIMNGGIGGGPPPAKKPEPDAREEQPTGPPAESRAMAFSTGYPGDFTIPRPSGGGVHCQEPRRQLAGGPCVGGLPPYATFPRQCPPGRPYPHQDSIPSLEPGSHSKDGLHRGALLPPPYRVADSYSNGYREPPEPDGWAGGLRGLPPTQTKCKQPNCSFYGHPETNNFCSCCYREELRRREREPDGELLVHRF
Summary of the method: as §1

PRPF8 = PRPF8 (UniProt Q6P2Q9)
Summary of the method: as §1

PSMD7 = target: T3, PSMD7 (UniProt P51665)
T3 sequence (whole entry): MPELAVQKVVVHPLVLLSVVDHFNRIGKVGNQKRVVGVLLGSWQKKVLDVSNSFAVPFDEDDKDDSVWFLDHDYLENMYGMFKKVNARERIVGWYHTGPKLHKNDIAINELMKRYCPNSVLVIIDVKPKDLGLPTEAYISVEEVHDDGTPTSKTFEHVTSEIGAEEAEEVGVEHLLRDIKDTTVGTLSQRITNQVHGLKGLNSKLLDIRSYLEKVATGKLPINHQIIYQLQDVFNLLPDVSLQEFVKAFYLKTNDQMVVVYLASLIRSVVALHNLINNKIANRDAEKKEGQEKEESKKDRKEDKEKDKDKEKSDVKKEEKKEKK
Summary of the method: as §1

UCHL1 = UCHL1 (UniProt P09936)
Summary of the method: as §1

UCHL3 = target: T4, UCHL3 (UniProt P15374)
T4 sequence (whole entry): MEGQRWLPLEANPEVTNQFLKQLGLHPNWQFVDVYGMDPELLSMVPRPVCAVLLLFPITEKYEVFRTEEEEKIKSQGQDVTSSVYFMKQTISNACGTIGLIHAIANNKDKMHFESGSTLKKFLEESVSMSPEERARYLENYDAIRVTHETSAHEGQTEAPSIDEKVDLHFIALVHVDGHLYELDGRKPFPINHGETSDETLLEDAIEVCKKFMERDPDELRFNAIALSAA
Summary of the method: as §1

UCHL5 = target: T5, UCHL5 (UniProt Q9Y5K5)
T5 sequence (whole entry): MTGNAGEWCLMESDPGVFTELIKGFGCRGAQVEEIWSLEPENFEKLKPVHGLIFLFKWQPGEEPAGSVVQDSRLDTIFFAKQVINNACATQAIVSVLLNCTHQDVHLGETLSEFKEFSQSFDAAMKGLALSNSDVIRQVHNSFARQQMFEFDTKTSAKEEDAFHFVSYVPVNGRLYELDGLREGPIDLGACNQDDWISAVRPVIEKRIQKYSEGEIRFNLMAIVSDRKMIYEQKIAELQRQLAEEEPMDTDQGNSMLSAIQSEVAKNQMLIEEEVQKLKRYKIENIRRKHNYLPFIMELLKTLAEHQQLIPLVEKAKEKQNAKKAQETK
Summary of the method: as §1

USP10 = USP10 (UniProt Q14694)
Summary of the method: as §1

USP15 = target: T6, USP15 (UniProt Q9Y4E8)
T6 sequence (whole entry): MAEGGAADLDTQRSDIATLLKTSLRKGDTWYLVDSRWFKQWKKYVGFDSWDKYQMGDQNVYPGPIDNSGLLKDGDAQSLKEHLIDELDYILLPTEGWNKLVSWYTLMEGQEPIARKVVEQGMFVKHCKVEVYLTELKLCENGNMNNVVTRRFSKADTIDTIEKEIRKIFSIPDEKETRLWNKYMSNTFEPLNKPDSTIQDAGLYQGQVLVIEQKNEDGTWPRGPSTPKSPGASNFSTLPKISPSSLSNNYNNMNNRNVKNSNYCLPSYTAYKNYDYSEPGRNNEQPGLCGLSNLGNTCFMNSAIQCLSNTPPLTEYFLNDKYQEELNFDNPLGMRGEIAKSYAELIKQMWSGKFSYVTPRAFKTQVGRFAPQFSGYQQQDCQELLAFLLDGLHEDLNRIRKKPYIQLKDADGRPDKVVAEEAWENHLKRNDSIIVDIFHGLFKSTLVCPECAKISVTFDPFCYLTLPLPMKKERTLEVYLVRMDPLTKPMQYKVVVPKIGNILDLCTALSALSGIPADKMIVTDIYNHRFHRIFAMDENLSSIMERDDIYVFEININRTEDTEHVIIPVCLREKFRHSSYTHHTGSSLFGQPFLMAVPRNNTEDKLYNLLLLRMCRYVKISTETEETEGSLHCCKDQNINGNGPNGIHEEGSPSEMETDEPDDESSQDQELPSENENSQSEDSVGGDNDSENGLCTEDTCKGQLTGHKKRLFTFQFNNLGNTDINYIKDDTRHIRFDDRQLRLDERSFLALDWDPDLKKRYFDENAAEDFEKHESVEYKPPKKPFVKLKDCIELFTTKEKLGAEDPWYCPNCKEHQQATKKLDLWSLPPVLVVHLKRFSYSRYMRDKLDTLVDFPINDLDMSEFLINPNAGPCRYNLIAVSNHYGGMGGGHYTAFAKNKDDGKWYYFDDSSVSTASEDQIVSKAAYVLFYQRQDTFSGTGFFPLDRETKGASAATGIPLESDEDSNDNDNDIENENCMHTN
Summary of the method: as §1

Measured: log2 ratio of Biotin-Ahx-Ub-VS probe labelling

Chain of UCHL1 (P09936 whole entry, looked up): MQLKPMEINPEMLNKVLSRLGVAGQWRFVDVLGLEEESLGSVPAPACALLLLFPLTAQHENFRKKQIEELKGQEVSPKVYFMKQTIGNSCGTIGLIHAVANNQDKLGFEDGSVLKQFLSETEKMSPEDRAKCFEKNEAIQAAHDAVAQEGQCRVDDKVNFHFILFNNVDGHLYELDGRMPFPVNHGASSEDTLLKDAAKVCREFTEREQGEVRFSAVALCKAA
Chain of USP10 (Q14694 whole entry): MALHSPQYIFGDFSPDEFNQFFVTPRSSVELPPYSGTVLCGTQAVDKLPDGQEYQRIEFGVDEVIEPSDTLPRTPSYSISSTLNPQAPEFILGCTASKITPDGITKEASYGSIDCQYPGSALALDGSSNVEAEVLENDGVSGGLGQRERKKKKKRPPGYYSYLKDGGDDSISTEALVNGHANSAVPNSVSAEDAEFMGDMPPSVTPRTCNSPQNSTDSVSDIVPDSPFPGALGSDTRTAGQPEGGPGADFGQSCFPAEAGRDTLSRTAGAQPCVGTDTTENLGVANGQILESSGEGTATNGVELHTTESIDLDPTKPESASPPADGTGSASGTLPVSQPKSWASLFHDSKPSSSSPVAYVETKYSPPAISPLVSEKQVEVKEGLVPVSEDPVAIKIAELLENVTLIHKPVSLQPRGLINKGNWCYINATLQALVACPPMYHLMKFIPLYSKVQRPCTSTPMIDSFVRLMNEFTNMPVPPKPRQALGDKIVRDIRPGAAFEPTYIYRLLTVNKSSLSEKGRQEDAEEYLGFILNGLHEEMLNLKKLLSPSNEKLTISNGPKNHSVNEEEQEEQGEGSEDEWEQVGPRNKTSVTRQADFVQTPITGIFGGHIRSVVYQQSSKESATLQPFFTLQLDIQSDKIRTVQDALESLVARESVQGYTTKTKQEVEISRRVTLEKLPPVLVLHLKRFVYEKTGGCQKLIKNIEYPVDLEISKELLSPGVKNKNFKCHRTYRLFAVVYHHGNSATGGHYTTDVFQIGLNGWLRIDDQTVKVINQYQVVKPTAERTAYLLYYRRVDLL

O=C(CCl)Nc1ccc(Cl)c(F)c1
inactive: OTUD6B -0.448 | PRPF8 0.0807 | PSMD7 -0.221 | UCHL3 -0.216 | UCHL5 -0.398 | USP10 -0.142 | USP15 -0.331
active: OTUD7B -1.15 | UCHL1 -1.36
